This is a sample that favours compounds with a hit; in the whole collection about 4.1% have one here.
hgDAF-12 ag – hgDAF-12 agonism, primary luciferase screen | HEK293 GAL4-hgDAF12 UAS-luciferase reporter, agonist luminescence; normalized to butyrate control | activation, % at 6.8 µM | 370,000 tested, 1.8% active;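 active = activation above a cutoff set at the mean of all screened compounds plus 3 SD, cut at about 10% in these data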;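 also: 0% = DMSO wells and 100% = sodium butyrate wells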
hcDAF-12 act – activates DAF-12 receptor from parasite H. contortus | activation, % at 6.8 µM | AID 652067 | 370,000 tested, 1.4% active | HEK293 hcDAF-12 lit1-tk-luc reporter, luminescence; 0% DMSO, 100% Δ7-dafachronic acid;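 active = activation above the mean of all tested compounds plus 3 SD, cut at about 5.5% in these data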;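 also: 100% = response to 3 µM Δ7-dafachronic acid high control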
ssDAF12 agonist – activates DAF-12 receptor from parasite S. stercoralis | HEK293 ssDAF-12/GRIP1 lit1-tk-luc reporter, luminescence; % of 3 µM dafachronic acid response | activation, % at 6.8 µM | 370,000 tested, 1% active;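 active = activation above the mean over all tested compounds plus 3 SD, cut at about 0.9% in these data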;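 also: 0% = DMSO-only wells and 100% = 3 µM delta7-dafachronic acid wells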
DAX1 inh-1 – NR0B1 (DAX1) inhibition; P51843; HEK293 Gal4-DAX1 luciferase reporter, luminescence; inhibition, % at 6.75 µM; 340,000 tested, 0.99% active; AID 504766;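 active = inhibition above the mean over all tested compounds plus 3 SD, cut at about 4.2% in these data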;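 also: 0% = DAX1-transfected cells with DMSO and 100% = empty-vector control cells with DMSO; inhibition shows as a rise in luminescence from relieved DAX1 repression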
Target sequence (P51843 207-470 limits assumed): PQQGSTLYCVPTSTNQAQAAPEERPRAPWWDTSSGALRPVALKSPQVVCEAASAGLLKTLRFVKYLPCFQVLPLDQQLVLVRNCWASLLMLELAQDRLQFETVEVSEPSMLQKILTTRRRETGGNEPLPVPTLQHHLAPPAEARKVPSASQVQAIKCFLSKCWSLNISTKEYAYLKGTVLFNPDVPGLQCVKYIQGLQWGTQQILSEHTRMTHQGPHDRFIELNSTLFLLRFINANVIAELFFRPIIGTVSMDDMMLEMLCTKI
DAX1 inh-2 – inhibitors of DAX1 repression of SF-1 activated StAR promoter. HEK293T StAR-luciferase reporter, SF-1/DAX-1 repression relief. inhibition, % at 6.8 µM. 370,000 tested, 1.1% active. AID 652010;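 active = inhibition above the mean over all tested compounds plus 3 SD, cut at about 3.6% in these data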;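 also: 0% = DAX-1 cells with DMSO and 100% = cells lacking DAX-1 with DMSO; higher inhibition means more luminescence from relief of DAX-1 repression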
* = called active by the depositor; . = not tested or not shown.

SMILES | hgDAF-12 ag | hcDAF-12 act | ssDAF12 agonist | DAX1 inh-1 | DAX1 inh-2
COc1ccc(C2c3ccccc3NC3C2C(=O)N(Cc2ccc(OC)cc2OC)[C@H]3Cc2ccccc2)cc1 (some centres not stated) | 4 | -1 | -2 | . | -1
COc1ccccc1CNC(=O)C1CC(c2ccccc2[N+](=O)[O-])=NO1 (configuration not stated) | 1 | 6.1* | 0 | -1 | 0
O=C1c2ccccc2NC(c2ccccn2)N1c1ccc(Cl)cc1 (configuration not stated) | 8 | 6.2* | -1 | 2 | 0
O=C(NCCNc1ccccc1[N+](=O)[O-])c1cc(F)c(F)cc1Cl | 5 | 2 | 0 | 2 | 1
COc1cc(NC(=O)c2cc(-c3cc(F)ccc3OC(C)C)n[nH]2)cc(OC)c1OC | -8 | -4 | -2 | . | -3
CCCN(C(=O)CCc1cn(CCC)c2ccccc12)c1ccc(N(C)c2ccccn2)cc1 | 3 | 0 | -1 | . | 0
Cc1ccc(OCC(=O)N/N=C2/SCC(=O)N2Cc2ccco2)cc1 | 0 | -2 | -1 | 6.9* | 1
CC(C)C[C@@H]1COc2cccc(N3CCC[C@H]3CO)c2S(=O)(=O)N1 | 0 | 2 | -1 | . | 3.6*
O=C(CNC(=O)N1CC(=O)Nc2ccccc21)Nc1ccccc1F | 4 | 3 | 1.0* | 0 | 0
C=CC[C@H]1c2ccccc2[C@H]2N3N=Cc4ccccc4[C@H]3[C@H](CCc3ccccc3)C(=O)N2N1C(=O)c1ccccc1 | -1 | -4 | -1 | . | -1
CCOC(=O)CC1CCCCN1Cc1cn[nH]c1-c1ccc(F)cc1F (configuration not stated) | -4 | -2 | -1 | 4.7* | 0
O=S(=O)(O)c1cc2oc(-c3ccccc3)nc2c2ccccc12 | 2 | 5.8* | 0 | 0 | 0
COc1ccc2oc(C(=O)NC(C)(C)C)c(C)c2c1 | 13* | 1 | -1 | 2 | 3
O=C(NCCCc1ccccc1)OC1CCC12CCC(c1ccccc1)CC2 (configuration not stated) | -1 | -1 | -2 | . | 0
CC(C)Cc1ccc(-c2ccc3nccn3c2)cc1 | 6 | -2 | -1 | . | 2
COc1cc(C2C3=C(CC(C)(C)CC3=O)Nc3c2c(=O)[nH]c(=O)n3Cc2ccccc2)ccc1O (configuration not stated) | 1 | -1 | -1 | 4.3* | 0
CCn1c(CC(=O)Nc2ccc(F)cc2)nnc1SCC(=O)NC1CCCC1 | -2 | 1 | -1 | 4.8* | 0
CCCCOC(=O)/C=C\C(=O)OCCCC | -1 | -1 | -1 | 6.9* | 1
O=C(N/N=C\c1ccc(-c2cccc(Cl)c2)o1)C(=O)NC1CCCC1 | 0 | 0 | -1 | 7.0* | 0
COc1ccc(C2NC(=O)c3ccccc3N2)cc1COc1ccc(NC(C)=O)cc1 (configuration not stated) | 0 | -3 | -2 | . | .
CCc1ccc(OCC(=O)N2CCc3ccccc32)cc1 | 12* | 4 | 0 | 1 | 1
Cc1sc2nc3c4ccccc4c(NCc4ccco4)nn3c(=O)c2c1C | 14* | 7.5* | 0 | 3 | 3
CCOC(=O)[C@]12CCCC=C1N(Cc1ccc3c(c1)OCO3)C(=O)[C@H](CC(=O)NCc1ccc(C)o1)C2 | 0 | 1 | -2 | . | 2
CC(C)Oc1cccc(C2NC(=O)c3ccccc3O2)c1 (configuration not stated) | 2 | 2 | -1 | 4.7* | 0
C#CCNC[C@@H]1CSCCS(=O)(=O)N1 | -1 | -1 | 0.9* | . | 1
SMILES | hgDAF-12 ag | hcDAF-12 act | ssDAF12 agonist | DAX1 inh-1 | DAX1 inh-2
CCOc1ccc2nc(/N=C/c3c(C)[nH]n(-c4ccccc4)c3=O)sc2c1 | 4 | 2 | 0.9* | 4 | 2
O=C(CSc1cc(Cl)ccc1Cl)NC1CCCC1 | 1 | -1 | 0 | 5.4* | 0
Cc1ccc(-c2nc3sc(C#N)c(N)n3c(=O)c2C#N)cc1 | 9 | 3 | 0 | 4.8* | 0
Cc1cc(C)cc(C(=O)OCCN2CCN(C3CN(Cc4cn(Cc5ccccc5F)nn4)S(=O)(=O)C3)CC2)c1 (configuration not stated) | 0 | -5 | -2 | . | -3
O=S1(=O)c2c(NCc3ccco3)cccc2Oc2ccccc2CN1Cc1cn(Cc2cccc(F)c2)nn1 | -5 | -2 | -2 | . | -1
COc1ccc(-c2nc3ncccn3c2Br)cc1 | 11* | 3 | 0 | 10.0* | 2
CC[C@@H](NCCCn1ccc(NC(=O)OCc2ccccc2)nc1=O)c1ccccc1 | -1 | 3 | -1 | 2 | -1
CCn1c(=O)[nH]n(C/C(C)=C\c2c[n+](Cc3ccc4c(c3)OCO4)c(N)[nH]2)c1=O | -2 | -2 | -2 | . | .
Cc1cccc(C2Nc3ccccc3C(=O)N2c2ccccc2)n1 (configuration not stated) | 2 | 1 | -1 | 1 | 0
Cn1c(CNC(=O)c2ccc(Cl)cc2)nnc1SCC(=O)NC1CCCC1 | -1 | 0 | -1 | 6.5* | 0
CN=C1S/C(=C\c2cn(CC(=O)OC)c3ccccc23)C(=O)N1C | -2 | 5 | 0.9* | 0 | 0
COc1cc(N/N=C/c2ccccc2O)ncn1 | 7 | 2 | 0 | 3 | -1
C/C(=N/NC(=O)c1ccc(C)s1)c1cccc(NC(=O)c2ccoc2C)c1 | 4 | -1 | -1 | 0 | 1
CNc1nc(Oc2cccc(NC(C)=O)c2)c2sccc2n1 | -2 | -2 | -2 | . | 0
COc1cc(OC)cc(-c2c(Sc3ccccc3)c3cc(-c4ccc5c(c4)OCCO5)ccc3n2C)c1 | 0 | -3 | -1 | . | -1
C=C(CO)C1Cc2cc(C(C)=O)ccc2O1 (configuration not stated) | 0 | 0 | -1 | 4.3* | -1
O=c1c2ccccc2oc2ccc(-c3ccc4[nH]ccc4c3)cc12 | 11* | 5 | 0 | 4 | 5.0*
C#CCOC(=O)C[N+](C)(C)CC#Cc1ccccc1 | 6 | -1 | -1 | 8.6* | 0
C[C@@H]1CCCCO[C@@H](CN(C)C(=O)Nc2ccc3c(c2)OCO3)[C@@H](C)CN([C@H](C)CO)C(=O)c2cc(NC(=O)Nc3ccc(C(F)(F)F)cc3)ccc2O1 | 3 | -1 | -1 | . | 0
O=C(CCNC(=O)N1CC(=O)Nc2ccccc21)NCc1cccc(Cl)c1 | 4 | 0 | -1 | 3 | 4.4*
O=C(Nc1cccc(C(F)(F)F)c1)OC1CC2CC1[C@H]1CCCCN1[C@H]2Cc1ccccc1 (some centres not stated) | 0 | -1 | -1 | . | -1
NC(=O)CSc1nnc(Cn2c(=O)sc3ccccc32)n1CCc1ccccc1 | -2 | 0 | -1 | 4.5* | 0
CN=C1S/C(=C/c2cn(CC(=O)OC)c3ccccc23)C(=O)N1C | 2 | 3 | 1.7* | 2 | -1
COc1ccc(/C=C(\C#N)C(=O)Nc2ccccn2)cc1 | 0 | 0 | -1 | -1 | 0
Cn1cc([C@]2(O)C(=O)Nc3ccccc32)c2ccccc21 | 6 | 2 | 1 | . | 0

Assay outcomes as filed in PubChem BioAssay.
